Several values for one entry are separate records, joined by “and”; a condition that tells them apart may be missing. Equal entries are not always repeated. Activity calls are given as the source filed them. The call rests on the fitted dose curve.
Experiment: qHTS drug screen for cell cycle checkpoint inhibitors in PARPi-resistant BRCA-mutant ovarian cancer cell lines. (AID 1963452)
Settings: PEO1/OlaR viability, CellTiter-Glo luminescence, 96 h; for Z-AUC: stronger effect = lower value
Source text: Women's Malignancies Branch, Center for Cancer Research (CCR),
National Cancer Institute (NCI), National Institutes of Health (NIH), Bethesda, MD
Poly (ADP-ribose) polymerase inhibitors (PARPis) have changed the treatment paradigm in breast cancer gene (BRCA) - mutant high-grade serous ovarian carcinoma (HGSC). However, most patients eventually develop resistance to PARPis, highlighting an unmet need for improved therapeutic strategies. Using high-throughput drug screens, we identified ataxia telangiectasia and rad3-related protein/checkpoint kinase 1 (CHK1) pathway inhibitors as cytotoxic and further validated the activity of the CHK1 inhibitor (CHK1i) prexasertib in PARPi-sensitive and -resistant BRCA-mutant HGSC cells and xenograft mouse models. CHK1i monotherapy induced DNA damage, apoptosis, and tumor size reduction. We then conducted a phase 2 study (NCT02203513) of prexasertib in patients with BRCA-mutant HGSC. The treatment was well tolerated but yielded an objective response rate of 6% (1 of 17; one partial response) in patients with previous PARPi treatment. […] BRCA reversion mutation in previously PARPi-treated BRCA-mutant patients was not associated with resistance to CHK1i.
Among others, 1082 oncology drugs, both approved and investigational, were prioritized based on their status in clinical trial development. […] Drugs with average Z-AUC values less than -1.0 in all three cell lines were classified as "hits" resulting in 151 oncology drug hits. The screen also confirmed cross-resistance between olaparib and other PARPis (rucaparib, niraparib, and talazoparib) in PARPi-resistant PEO1/OlaR and PEO4.
[1] G. L. Lin, K. M. Wilson, M. Ceribelli, B. Z. Stanton, P. J. Woo, S. Kreimer, E. Y. Qin, X. Zhang, J. Lennon, S. Nagaraja, P. J. Morris, M. Quezada, S. M. Gillespie, D. Y. Duveau, A. M. Michalowski, P. Shinn, R. Guha, M. Ferrer, C. Klumpp-Thomas, S. Michael, C. McKnight, P. Minhas, Z. Itkin, E. H. Raabe, L. Chen, R. Ghanem, A. C. Geraghty, L. Ni, K. I. Andreasson, N. A. Vitanza, K. E.Warren, C. J. Thomas, M. Monje, Therapeutic strategies for diffuse midline glioma from high-throughput combination drug screening. Sci. Transl. Med. 11, (2019).
[2] T. M. Yamamoto, A. McMellen, Z. L. Watson, J. Aguilera, R. Ferguson, E. Nurmemmedov, T. Thakar, G. L. Moldovan, H. Kim, D. M. Cittelly, A. M. Joglar, E. P. Brennecke, H. Wilson, K. Behbakht, M. J. Sikora, B. G. Bitler, Activation of Wnt signaling promotes olaparib resistant ovarian cancer. Mol. Carcinog. 58, 1770 - 1782 (2019).
PROTOCOL TABLE (as described by Inglese J, Shamu CE and Guy RK. 2007)
SEQUENCE No. (e.g., 1, 2, 3, etc.); […] (e.g., Cells, Incubation, Reagent, etc.); VALUE; DESCRIPTION.
1; Compounds; 20nL; 1536-well white tissue culture-treated plates.
2; Cells; 5 uL; PEO1, PEO4, and PEO1/OlaR cells at 600 cells per well.
3; Incubation; 96 hr; 37C, 95% humidity, 5% CO2.
4; Reagent; 3 uL; CellTiter-Glo (Promega).
5; Incubation; 15 min; room temperature.
6; Detection; Luminescence, PHERAstar (BMG Labtech) plate reader.
NOTES (numbers refer to Sequence numbers above)
1. MIPE 5.0 compounds were acoustically dispensed by Echo Acoustic Liquid Handler (Beckman Coulter Life Sciences). Each compound was plated at an 11-point concentration range with 1:3 dilution. Bortezomib, a proteasome inhibitor (final concentration, 20 uM), was used as a positive.
2. PEO1, PEO4, and PEO1/OlaR were trypsinized and dispensed in 5 uLof growth medium using a Multidrop Combi dispenser at a density of 600 cells per well to allow compounds to be present during the exponential growth phase.
3. Plates were incubated for 96 hours at standard incubator conditions and covered by a stainless steel gasketed lid to prevent evaporation.
4. Three microliters of CellTiter-Glo (Promega) were added to each well.
5. Plates were incubated at room temperature for 15 min with a stainless-steel lid in place.
6. Luminescence readings were taken using PHERAstar (BMG Labtech). […]

[1] = measured here: PEO1 parental Z-AUC
Potency means the concentration at half of the fitted maximal effect.

Row | SMILES | Potency | Z-AUC [1] | Z-AUC (measured here: PEO4 Z-AUC) | Z-AUC
1 | C[C@@H]1COC(Nc2ccc3ncnc(Nc4ccc(OCc5nccs5)c(Cl)c4)c3c2)=N1 | 13.8 µM (active) | -1.34 | -1.07 | 
2 | Cc1ccc(NC(=O)C2(c3ccc4c(c3)OC(F)(F)O4)CC2)nc1-c1cccc(C(=O)O)c1 |  | 0.813 | 0.515 | 0.456 (inactive)
3 | CC(=O)OCCN1C(=O)c2c(C)nc3ccc(S(=O)(=O)N4CCOCC4)cc3c2C1=O |  | 1.34 | 1.26 | 1.23 (inactive)
4 | CNC(=O)c1ccc(N2C(=S)N(c3cnc(C#N)c(C(F)(F)F)c3)C(=O)C23CCC3)cc1F |  | -0.208 | 0.0749 | 0.293 (inactive)
5 | CC(C)c1cnn2c(NCc3ccccc3)cc(N[C@@H](CO)[C@H](O)CO)nc12 |  | -1.92 | -1.77 | -1.87 (inactive)
6 | COC(=O)Nc1ccc(-c2nc(N3CCOCC3)c3cnn(C4CCN(Cc5cccnc5)CC4)c3n2)cc1 |  | -0.853 | -0.944 | -0.964 (inactive)
7 | O=C(O)CCCc1c[nH]c2ccccc12 |  | 0.661 | 0.6 | 0.341 (inactive)
8 | COc1cc(Nc2ncc(F)c(Nc3ccc4c(n3)N(COP(=O)(O)O)C(=O)C(C)(C)O4)n2)cc(OC)c1OC |  | 0.402 | 0.538 | 0.561 (inactive)
9 | CCS(=O)(=O)c1cccc(-c2cc(C(=O)NC3CCN(C)CC3)c(C)c3[nH]c4ncc(C)cc4c23)c1 |  | -0.937 | -0.883 | -0.945 (inactive)
10 | COCCOc1ccc2c(c1)ncn2-c1ccc2cccc(N3CCC(N)CC3)c2n1 |  | 0.935 | 0.806 | 0.074 (inactive)
11 | Cc1c(NC(=O)OC[C@@H]2COCCN2)cn2ncnc(Nc3ccc4c(cnn4Cc4cccc(F)c4)c3)c12 |  | -0.48 and 1.05 | -1.04 and 1.11 | -1.36 (inactive) and 1.21 (inactive)
12 | Nc1nccc(Oc2ccc(NC(=O)c3c[nH]cc(-c4ccc(F)cc4)c3=O)cc2F)c1Cl |  | -0.587 | -1.14 | -0.747 (inactive)
13 | COc1ccc(CC2SC(=O)NC2=O)cc1C(=O)NCc1ccc(C(F)(F)F)cc1 (configuration not stated) |  | 1.11 | 1.12 | 1.34 (inactive)
14 | CN1c2cc(O)c(N=NC(N)=O)cc2CC1S(=O)(=O)O (configuration not stated) |  | 0.677 | 1.13 | 1.01 (inactive)

From PubChem BioAssay (NCATS)
